NOMO-1 viab = STK33 inhibitor candidate reducing NOMO-1 cell viability | NOMO-1 AML viability, CellTiter-Glo luminescence, 72 h | inhibition, % (test concentration not listed) | 7.5% of 37,000 active; in the data active = inhibition above about 80%; inconclusive = no clear call, values can overlap the other calls
PD-1 reverse act = reversal of PD-1 mediated T-cell inhibition. primary human CD4 T cells, PD-L1 beads, CellTiter-Glo 96 h. activation, % (concentration not given with the values). 29,000 tested, under 10 active. AID 2316; call rule not given here;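 also: 0% = median vehicle wells and 100% = positive control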
Hedgehog inh = blocks Sonic Hedgehog signaling. Shh-LIGHT2 Gli-luciferase reporter, 30 h. 2.1% of 22,000 active. inhibition, % (no concentration beside the values). AID 2313;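 active = mean inhibition across valid replicates above about 65%, limit read from the data; inconclusive = mean under the limit, yet half or more replicates past it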;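 also: pathway switched on by Shh-conditioned medium diluted 1 in 25 in low serum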
* marks the source's active call; other numbers are inactive results. Shown are actives, neighbours in structure and some others; about 7.7% of the full set was active somewhere.

Results for Cc1ccc(NC(=O)CC2NCCNC2=O)cc1C (configuration not stated) ?
NOMO-1 viab: 0; PD-1 reverse act: 3

Results for O=c1c2ccccc2nnn1CN1CCCCC1 ?
NOMO-1 viab: 22; PD-1 reverse act: 0; Hedgehog inh: 43

How did COc1ccccc1NC(=O)c1ccc(OC(C)C(=O)Nc2cc(Cl)ccc2C)cc1 (configuration not stated) do in these assays?
NOMO-1 viab: 15; PD-1 reverse act: -2

What do the screens show for `C[C@H]1CN([C@@H](C)CO)C(=O)Cc2cc(NC(=O)Nc3ccc(C(F)(F)F)cc3)ccc2O[C@H]1CN(C)S(=O)(=O)c1ccccc1`?
NOMO-1 viab: 102*; PD-1 reverse act: -2; Hedgehog inh: -9

What do the screens show for `O=C(NCCc1ccccc1)c1ccc(-c2ccccc2)cc1`?
NOMO-1 viab: 24; PD-1 reverse act: 1

What do the screens show for `COc1ccc(S(=O)(=O)N(C)C[C@@H]2Oc3c(NC(=O)CCCCCC(=O)Nc4ccccc4N)cccc3C(=O)N([C@H](C)CO)C[C@H]2C)cc1`?
NOMO-1 viab: 100*; PD-1 reverse act: 1

Results for COc1cccc(CN2CCN(C(=O)c3cccs3)CC2)c1 ?
NOMO-1 viab: 2; PD-1 reverse act: 0

Results for C[C@@H]1CN([C@H](C)CO)C(=O)Cc2cc(NC(=O)CCCCCC(=O)Nc3ccccc3N)ccc2O[C@@H]1CN(C)CC1CCCCC1 ?
NOMO-1 viab: 133*; PD-1 reverse act: -1

What do the screens show for `C[C@H]1CN([C@@H](C)CO)C(=O)c2cccc(NC(=O)NC3CCCCC3)c2O[C@@H]1CN(C)S(=O)(=O)c1ccc(Cl)cc1`?
NOMO-1 viab: 5; PD-1 reverse act: 1; Hedgehog inh: 30

What do the screens show for `CS(=O)(=O)N1CCN(CC(O)Cn2c3ccc(Cl)cc3c3cc(Cl)ccc32)CC1` (configuration not stated)?
NOMO-1 viab: 20

What do the screens show for `N#Cc1ccccc1CSc1nnc(Cc2cccc3ccccc23)n1-c1ccccc1`?
NOMO-1 viab: 11; PD-1 reverse act: -2

What do the screens show for `CC1=CC(C)(C)N(S(=O)(=O)c2ccc(C)cc2)c2ccccc21`?
NOMO-1 viab: 111*; PD-1 reverse act: -9; Hedgehog inh: 68*

How did C[C@H]1CN([C@@H](C)CO)C(=O)Cc2cc(NC(=O)CCCCCC(=O)Nc3ccccc3N)ccc2O[C@@H]1CN(C)Cc1ccc(-c2ccccc2)cc1 do in these assays?
NOMO-1 viab: 140*; PD-1 reverse act: 0

How did COC(=O)c1ccc(Cl)c(NC(=O)CN(c2cccc(Cl)c2)S(C)(=O)=O)c1 do in these assays?
NOMO-1 viab: 129*; PD-1 reverse act: 2

How did COc1ccc(CN(C)C[C@@H]2Oc3ccc(NS(=O)(=O)c4ccc(F)cc4)cc3CC(=O)N([C@@H](C)CO)C[C@@H]2C)cc1 do in these assays?
NOMO-1 viab: 15; Hedgehog inh: 9

How did COC(=O)c1c(NC(=S)NC(C)c2ccncc2)sc2c1CCC(C)C2 (configuration not stated) do in these assays?
NOMO-1 viab: 30

How did COc1ccc(NC(=O)Nc2ccc3c(c2)CC(=O)N([C@H](C)CO)C[C@@H](C)[C@@H](CN(C)Cc2ccc(Cl)c(Cl)c2)O3)cc1 do in these assays?
NOMO-1 viab: 115*; PD-1 reverse act: -3; Hedgehog inh: 23

How did C#CCN1C(=O)C(O)(CC(=O)c2ccc(C)o2)c2ccccc21 (configuration not stated) do in these assays?
NOMO-1 viab: 120*; PD-1 reverse act: -1

How did Cc1ccc(S(=O)(=O)NC2(C(F)(F)F)C(=O)N(CC3CCCO3)C3=C2C(=O)CC(C)(C)C3)cc1 (configuration not stated) do in these assays?
NOMO-1 viab: 10; PD-1 reverse act: -1

Results for C[C@@H]1CN([C@H](C)CO)C(=O)c2cc(NC(=O)Nc3ccc(C(F)(F)F)cc3)ccc2O[C@H]1CN(C)Cc1ccncc1 ?
NOMO-1 viab: -6; PD-1 reverse act: -2

How did CC1(C)CCC[C@]2(C)C1CC=C(CO)[C@H]2CC/C(=C/CO)CO (some centres not stated) do in these assays?
Hedgehog inh: -15

How did CC1=CCC(C(C)(C)O[C@@H]2O[C@H](CO[C@@H]3O[C@H](COC(=O)c4cc(O)c(O)c(O)c4)[C@@H](O)[C@H](O)[C@H]3O)[C@@H](O)[C@H](O)[C@H]2O)CC1 (some centres not stated) do in these assays?
Hedgehog inh: -48

How did CC(C)(C)c1ccc(S(=O)(=O)NCC(=O)Nc2cccc(Cl)c2)cc1 do in these assays?
NOMO-1 viab: 58; PD-1 reverse act: -5

How did CN(C)S(=O)(=O)c1ccc(C(=O)Nc2nc3c(s2)CCc2ccccc2-3)cc1 do in these assays?
NOMO-1 viab: 113*; PD-1 reverse act: -2

Screening data as filed in PubChem.
